In all, about 46,000 compounds went through this assay and about 430 (0.93%) were called active. Many of the other results were omitted from the sample, so actives are more common in it than they were. A number with no mark means an inactive call. Cut-off read from the data, not from the text of the source: active = normalized absorbance mostly below about 85% (no sharp cut-off); inactive = mostly above about 86%.

The subject of this assay is Vaccinia virus DNA polymerase (E9) processive complex. The experiment in a line: vaccinia E9 polymerase processive synthesis inhibitors, primary screen, biochemical, absorbance (AID 493162). The settings on record: in vitro processive DNA synthesis, absorbance read-out; stronger effect = lower value; concentration not given here.
For `CC(NC(=O)Nc1ccc2c(c1)N(C)C(=O)c1ccccc1S2)c1ccccc1` (stereo not given), the normalized absorbance is 110%.
As to `COc1cccc2c(=O)n(CC(=O)NCc3ccccc3)ccc12`, the normalized absorbance is 90%.
Consider `CC[n+]1c(C)n(-c2ccccc2)c2ccc(N)cc21`, for which the normalized absorbance was 99.4%.
Then `CN(C(=O)COC(=O)c1cnc(Cl)c(Cl)c1)c1ccccc1`, with 101%.
For `Cc1ccc(Nc2c(-c3c[nH]c4ccccc34)nc3c[n+](CC(N)=O)ccn23)cc1`, the normalized absorbance is 95.2%.
To `CN(C)c1nc(NCc2ccccc2)nc(Nc2ccc(OC(F)(F)F)cc2)n1` belongs 100%.
Then `CN(C)CCN=c1cc(-c2ccccc2)oc2ccc(Cl)cc12`, with 25.3% (active).
On to `O=C(CCNS(=O)(=O)c1ccc2[nH]c(=O)ccc2c1)NC1CCCC1`, for which the normalized absorbance was 103%.
As to `CC(=O)Nc1ccc2c(c1)CN(C1CCCCC1)CO2`, the normalized absorbance was 89%.
For `CCCn1c[n+](CC(=O)C(C)(C)C)c2ccccc21`, the normalized absorbance was 101%.
Then `O=c1c2cccc3c2c(nn1CN1CCCCC1)-c1ccccc1-3`, with 76% (active); and `O=C(O)CCNC(=O)c1ccc2c(c1)OCCO2`, with 102%.
`OC1CCN(c2ncc(C(F)(F)F)cc2Cl)CC1`: the normalized absorbance is 105%.
To `CC(C)(C)S(=O)(=O)c1cccs1` belongs 90.5%; to `O=C1Cc2cc(S(=O)(=O)NCc3cccs3)ccc2N1`, 105%; to `O=C(N/C(=C/c1ccccc1)P(=O)(O)c1ccccc1)c1ccccc1`, 98.3%.
As for `Cc1scc(-c2ccccc2)[n+]1C`, the normalized absorbance is 97%.
To `Cc1c(C(=O)NCCCN2CCCCCC2)oc2ccc3nc(N(C)C)sc3c12` belongs 64.3% (active).
In the case of `CC(C)Oc1cccc(NC(=O)Cc2ncc(C(F)(F)F)cc2Cl)c1`, the normalized absorbance was 103%.
For `CCN(CC)c1ccc(N=Cc2cccs2)cc1`, the normalized absorbance was 99.2%.
To `CN1CCN(c2nc(NCC3CCCO3)c3ccccc3n2)CC1` (stereo not given) belongs 98.7%; to `CC(=O)Nc1ccc(C2N3CCCN23)cc1` (stereo not given), 100%; to `O=C(O)CSc1ccc(Br)c2cccc(Cl)c12`, 81.7%.
In the case of `CCn1c(=NC(=O)C2CC2)sc2cc(Cl)ccc21`, the normalized absorbance is 71.3%.
Then `O=C(O)CC(c1ccccc1)n1cnnn1` (stereo not given), with 107%; and `c1ccc2c(c1)[I+]c1ccccc1-2`, with 15.1% (active).
With `O=C(O)CCc1nnc2ccc(N3CCCC3)nn12`, the normalized absorbance was 103%.
Then `COCc1cc(Cl)nc(-c2ccccc2)n1`, with 103%.
Then `COc1ccc(C2=NS(=O)(=O)N(C)C(C(=O)N(C)Cc3ccccc3)=C2)cc1`, with 86.6%; and `Brc1ccccc1C1OCC2(CO1)COC(c1ccccc1Br)OC2` (stereo not given), with 100%.
As for `CC(=O)Nc1ccc(N2C(=O)C=CC2=O)cc1`, the normalized absorbance was 124%.
As to `CCOC(=O)CSc1nc2ccccc2n1C(=O)Oc1ccccc1`, the normalized absorbance is 95.5%.
Turning to `O=c1c2ccccc2c(-c2ccccc2)nn1Cc1ccccc1`, the normalized absorbance is 99.7%.
For `COc1ccc(-c2nc(NCC3CCCO3)c3ccccc3n2)cc1` (stereo not given), the normalized absorbance was 66.4% (active).
In the case of `CCN1C(=O)/C(=C/C=C/c2ccco2)C(=O)NC1=S`, the normalized absorbance was 64.7% (active).
As to `CCCCn1c(CCCNC(=O)CC)nc2ccccc21`, the normalized absorbance was 98.7%.
Consider `CC(C)Nc1nc(-c2ccccc2O)nc2ccccc12`, for which the normalized absorbance was 102%.
Take `Cc1ccc2nc(Cl)c3cc(C(=O)NCCN4CCN(C)CC4)sc3c2c1`: the normalized absorbance is 22.8% (active).
For `Cc1cc(Nc2ccc(Cl)cc2)n2c(nc3ccccc32)c1C#N`, the normalized absorbance was 100%.
Turning to `CCS(=O)c1nc2c(Br)cccc2[nH]1` (stereo not given), the normalized absorbance is 94.1%.
Regarding `O=C1C2CC3CC1CC(C(=O)O)(C3)C2`, the normalized absorbance was 61.8% (active).
`O=C(CCc1nc(-c2ccccc2)no1)N1CCCCC1`: the normalized absorbance was 94.1%.
For the molecule `Cc1cc(C(=O)OCC(=O)N2CCc3ccccc3C2)c(C)o1`, the normalized absorbance was 103%.
Take `CCC(=O)Oc1ccc(Br)cc1/C=C1\Sc2ccccc2C1=O`: the normalized absorbance is 99.9%.
`Cc1ccc(S(=O)(=O)N2CCCC(n3cccc3)C2)cc1` (stereo not given): the normalized absorbance is 117%.
Consider `Cc1nc(N2CC(C)OC(C)C2)c2c3c(sc2n1)CCC3` (stereo not given), for which the normalized absorbance is 100%.
Regarding `O=C1CN(C(=O)CCC(=O)c2ccc(F)cc2)c2ccccc2N1`, the normalized absorbance was 101%.
For the molecule `Cc1cc(C(=O)OCC(=O)N2C(C)CCCC2C)c2ccccc2n1` (stereo not given), the normalized absorbance is 106%.
On to `O=C(Nc1nccs1)c1cc(=O)c2ccccc2o1`, for which the normalized absorbance was 101%.
For `FC(F)(F)c1cccc(Oc2cnc3ccccc3n2)c1`, the normalized absorbance was 95.2%.
Turning to `Cc1cc2cc(CNS(=O)(=O)N(C)C)ccc2n1C`, the normalized absorbance was 101%.
For the molecule `O=C(c1ccc(Cl)cc1Cl)n1c(=O)oc2cc(S(=O)(=O)N3CCCCC3)ccc21`, the normalized absorbance is 101%.
`CNC(=O)CSc1nc2ccccc2[nH]1`: the normalized absorbance is 99.5%.
Regarding `COC(=O)CN1C(=O)c2cccnc2Oc2ccc(C)cc21`, the normalized absorbance is 92%.
To `COc1ccc(-c2nnn(-c3cccc(C(F)(F)F)c3)c2N)cc1OC` belongs 112%.
Turning to `Cc1ccc(N2NC(=O)/C(=C/C=C/c3ccco3)C2=O)cc1C`, the normalized absorbance was 99.9%.
Take `Cc1nc2ccccc2nc1SCC(=O)O`: the normalized absorbance is 103%.
With `Cc1ccc(NC(=O)/C=C/c2ccc(Br)o2)cc1`, the normalized absorbance is 100%.
Consider `NNc1cccc(Cl)n1`, for which the normalized absorbance is 78.5% (active).
Take `COC(=O)Nc1cn(Cc2ccccn2)c(=O)c2ccccc12`: the normalized absorbance was 112%.
For `CCOC(=O)c1cnc2c(C)c(C)ccc2c1NCCCN(C)C`, the normalized absorbance was 39.1% (active).
Regarding `COc1ccc2nc(C(=O)N3CCN(C)CC3)sc2c1`, the normalized absorbance was 85.1%.
As for `S=c1cc(-c2ccccc2)oc(-c2ccccc2)c1`, the normalized absorbance was 99.9%.
To `Cc1cc(C)cc(Oc2coc3c(CN4CCCCCC4)c(O)ccc3c2=O)c1` belongs 100%.
For the molecule `Cc1nc2sc(C(c3ccc(F)cc3)N3CCC(O)CC3)c(O)n2n1` (stereo not given), the normalized absorbance is 101%.
Take `CCc1nc2ccccc2n1CC(=O)N(c1ccccc1)C(C)C`: the normalized absorbance is 99.6%.
As to `CCOc1ncccc1C(=O)Nc1cccc(C(F)(F)F)c1`, the normalized absorbance was 102%.
As to `Cc1ccccc1Nc1nn2c(=O)c3ccc(C(=O)NCc4ccccc4Cl)cc3nc2s1`, the normalized absorbance is 96.3%.
Take `Cc1nnc(SCC(=O)O)[nH]c1=O`: the normalized absorbance is 96.1%.
`NC(=O)C(Cc1ccccc1)NC(=O)C12CC3CC(CC(C3)C1)C2` (stereo not given): the normalized absorbance is 72.6%.
Then `C[N+](C)(C)CCOC(=O)c1ccccc1`, with 99.6%; and `O=c1[nH]c(-c2ccc(F)cc2)nc2ccccc12`, with 102%.
Consider `CCc1ccc(/C=C2\SC(=S)N(CCCC(=O)Nc3cccnc3)C2=O)cc1`, for which the normalized absorbance was 99.7%.
For the molecule `COC(=O)c1ccc(Cn2nc(C)c(Cl)c2C)cc1`, the normalized absorbance is 92.4%.
As for `C=CCSc1nc(N)cc(=O)[nH]1`, the normalized absorbance is 101%.
With `CCOc1cccc(NC(=O)c2cc(=O)c3ccccc3o2)c1`, the normalized absorbance is 100%.
Turning to `COc1cc2c3c(c1OC)C1(C=CC(=O)C=C1)CC3[N+](C)(C)CC2` (stereo not given), the normalized absorbance was 75.6%.
Then `COCCn1cc(C(=O)NC2CCCCCC2)c2c3ccccc3n(C)c2c1=O`, with 102%; and `CC12CCC3C(CCC4CCCCC43C)C1C/C(=C\c1ccc[nH]1)C2=O` (stereo not given), with 101%.
Take `CCOC(=O)c1cc2ccccc2nc1C`: the normalized absorbance was 99.8%.
As to `Oc1ccccc1-c1nnc2n1CCC2`, the normalized absorbance was 102%.
Turning to `CS(=O)(=O)N1CCN=C1SCc1cccnc1`, the normalized absorbance was 66.5% (active).
Then `COc1ccc(-n2nc(C(=O)NCC3CCCO3)c3c4ccccc4n(C)c3c2=O)cc1` (stereo not given), with 103%; and `CN(C)S(=O)(=O)n1cc(/C=C(\NC(=O)c2ccccc2)C(=O)NCc2ccco2)c2ccccc21`, with 80.2%.
Regarding `O=c1[nH]c(=S)[nH]cc1S(=O)(=O)c1ccc(F)cc1`, the normalized absorbance was 99.5%.
To `O=C(Nc1ccc(-c2nc3ccccc3o2)cc1)c1ccc(Oc2ccccc2)cc1` belongs 100%; to `CCOc1ccc2nc(NC(=O)C3CC3)sc2c1`, 100%.
On to `Cc1cccc(-n2nc3c(c2NC(=O)/C=C\c2ccco2)CSC3)c1C`, for which the normalized absorbance is 85.2%.
With `CCOc1ccc(S(=O)(=O)N2CCC(C)CC2)cc1`, the normalized absorbance was 99%.
Take `O=C(Nc1nc(-c2ccc(Cl)s2)cs1)C1=COCCO1`: the normalized absorbance is 98.9%.
To `CSc1ncc(Cl)c(C(=O)N2CCN(c3cccc(Cl)c3)CC2)n1` belongs 95.5%.
As to `CC(=O)n1c2ccccc2c2nc(C)sc21`, the normalized absorbance was 45.9% (active).
As for `CCN1CCN(CCNC(=O)c2ccc3c(c2)NC(=O)/C(=C\c2cccc(Cl)c2)S3)CC1`, the normalized absorbance is 79.8%.
`O=C1c2ccccc2-c2nn(CC(=O)N3CCOCC3)c3cccc1c23`: the normalized absorbance was 92.9%.
For the molecule `O=C(Nc1ccc2nc(SCC(=O)N3CCc4ccccc43)sc2c1)c1ccccc1Cl`, the normalized absorbance was 100%.
In the case of `O=C(O)CCc1cccnc1`, the normalized absorbance is 102%.
Regarding `CCOc1ccc(OCC)c(NC(=O)CCS(=O)(=O)c2ccc(C)cc2)c1`, the normalized absorbance was 91.4%.
In the case of `Cn1c(C(=O)NC2CCCC2)cc2oc3ccccc3c21`, the normalized absorbance is 104%.
With `C/C(CCc1ccc2c(c1)OCO2)=N\N1C(=N)SC(C(=O)Nc2ccc(C(=O)O)cc2)CC1=O` (stereo not given), the normalized absorbance is 100%.
Turning to `Fc1ccccc1Cn1cnc2ccccc21`, the normalized absorbance is 100%.
Then `Cc1cc(-c2cn(/N=C/c3ccc(Cl)cc3Cl)c(N)n2)c(C)s1`, with 97.6%; and `CC12CCC3C(CC=C4CC(OC5CCCCO5)CCC43C)C1CCC2=O` (stereo not given), with 100%.
Take `Cc1ccc2nc(C)c3c(c2c1)N(c1ccccc1)CC3`: the normalized absorbance is 61.5% (active).
Regarding `O=c1c(/C=N\O)coc2ccc(F)cc12`, the normalized absorbance is 79.3%.
As to `CC[N+](C)(CC)CCC[n+]1c(-c2ccccc2)c2cc(N)ccc2c2ccc(N)cc21`, the normalized absorbance is 8.9% (active).

The values are drawn from PubChem BioAssay AID493162 (ICCB-Longwood Screening Facility, Harvard Medical School, 2011).
